Screening results from PubChem.
TDP1 cell noCPT: qHTS for Inhibitors of human tyrosyl-DNA phosphodiesterase 1 (TDP1): qHTS in cells in absence of CPT; DT40 Tdp1-/- hTDP1 cells, no CPT, ATP luminescence, 48 h; Potency, µM (series often up to 46.2 µM), for inactives: at the top dose activity change, negative = growth inhibition, actives largely listed as inhibitors; 420,000 compounds, 15% hits; AID 686978, 2013; note: potency is the fitted concentration of half-maximal effect; nearly all actives have a fitted effect of over 55% in size
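Camptothecin absent (DMSO only). Human TDP1-complemented DT40 knockout cells, 400 cells/well, 37 °C for minimum 48 hr; ATP measured via CellTiter-Glo, 30 min dark incubation, luminescence.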
TDP1 cell CPT: DT40-hTDP1 cell growth loss with CPT | AID 686979 | 420,000 compounds, 12% hits | chicken DT40 Tdp1-/-;hTDP1 cells + 20 nM CPT, ATP luminescence, 48 h | Potency, µM (highest dose often 46.2 µM), inactives show at the highest dose activity change, negative = growth inhibition, hits mostly inhibitors; note: potency is the fitted concentration of half-maximal effect; nearly all actives have a fitted effect of over 55% in size
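Chicken DT40 Tdp1-/- cells stably complemented with human TDP1 were seeded at 400 cells/well in medium containing 20 nM camptothecin, exposed to pin-transferred compounds, and grown at 37 °C for at least 48 hr. Viability was read as ATP luminescence.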
IL-1B inflam inh: blocks inflammasome-driven IL-1 beta release. AID 743279. THP-1 LPS/ATP IL-1B secretion, AlphaLISA, 16 h; hits give low values. activity change, % at 57.5 µM. 360,000 compounds, 4.7% hits; in the data active = activity change below about -50%; inconclusive = mostly about -30% to -49%
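Secreted IL-1B measured by AlphaLISA bead assay after 16 h compound exposure of THP-1 cells; compounds (final up to 57.5 uM) added 1 h before LPS (250 ng/mL) and ATP (1.25 mM) stimulation; lower signal means less secretion.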
CtBP-E1A inh: blocks the CtBP interaction with E1A | 340,000 compounds, 0.49% hits | AlphaScreen GST-E1A/His-CtBP binding, 1536-well; hits give low values | AID 651724 | activity change, % (no concentration beside the values); in the data active = activity change below about -65%; inconclusive = mostly about -30% to -63%
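Protein mix (5X: 125 nM each GST-E1A, His-CtBP) was incubated with pinned compound 2 h at 37 deg C in dark, in 50 mM Tris pH 8.0 buffer with 300 mM NaCl. Glutathione donor and nickel acceptor beads followed; AlphaScreen signal read after 1 h.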
TDP1 block: TDP1 (human) enzyme inhibition; Q9NUW8; recombinant TDP1, AlphaScreen DNA substrate cleavage; Potency, µM (series often up to 130 µM), for inactives: at the top dose activity change, negative = inhibition, hits mostly inhibitors; 350,000 compounds, 0.28% hits; AID 485290; note: potency is the fitted concentration of half-maximal effect; nearly all actives have a fitted effect of over 40% in size
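Enzyme-compound mixtures sat 15 min at room temperature, followed by a 5 min reaction with 15 nM final substrate and 10 min with AlphaScreen beads. Recombinant human Tdp1 was used at 1 nM final.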
Six1-Eya2 inh: blocks human Six1 binding to Eya2; AID 651725; Q15475+O00167; activity change, % (no concentration beside the values); 360,000 compounds, 0.56% hits; AlphaScreen GST-Six1/His-Eya2 binding, biochemical; hits give low values; in the data active = activity change below about -65%; inconclusive = mostly about -30% to -63%
Target sequence (O00167 whole entry, looked up): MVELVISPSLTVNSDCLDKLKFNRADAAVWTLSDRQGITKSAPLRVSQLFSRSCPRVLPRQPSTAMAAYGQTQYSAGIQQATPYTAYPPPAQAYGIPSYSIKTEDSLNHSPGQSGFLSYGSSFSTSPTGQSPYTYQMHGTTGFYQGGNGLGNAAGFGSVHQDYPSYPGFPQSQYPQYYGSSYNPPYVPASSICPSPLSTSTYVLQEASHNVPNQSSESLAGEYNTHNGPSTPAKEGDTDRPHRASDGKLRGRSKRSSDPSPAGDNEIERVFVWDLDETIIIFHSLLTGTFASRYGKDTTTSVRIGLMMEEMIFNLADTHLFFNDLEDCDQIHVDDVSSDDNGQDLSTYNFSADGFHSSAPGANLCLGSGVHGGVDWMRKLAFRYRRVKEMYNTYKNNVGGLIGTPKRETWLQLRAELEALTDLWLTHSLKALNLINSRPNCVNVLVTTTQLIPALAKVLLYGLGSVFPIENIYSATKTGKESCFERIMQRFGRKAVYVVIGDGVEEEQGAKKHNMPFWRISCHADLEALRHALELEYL
Target sequence (Q15475 whole entry, looked up): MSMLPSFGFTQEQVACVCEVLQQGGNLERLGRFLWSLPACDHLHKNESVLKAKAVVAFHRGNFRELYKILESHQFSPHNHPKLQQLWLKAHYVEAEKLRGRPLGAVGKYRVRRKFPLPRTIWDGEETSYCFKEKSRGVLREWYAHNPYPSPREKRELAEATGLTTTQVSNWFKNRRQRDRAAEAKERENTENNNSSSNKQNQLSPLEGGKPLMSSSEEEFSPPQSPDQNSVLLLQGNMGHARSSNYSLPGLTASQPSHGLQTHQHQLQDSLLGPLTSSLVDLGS
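Homogeneous AlphaScreen proximity assay pairing GST-Six1 with His-tagged Eya2 (added as 5X mix: 250 nM and 500 nM) in 50 mM Tris pH 8.0, 300 mM NaCl, 1 mM TCEP. Glutathione donor and nickel acceptor beads; 1 h, 37 °C, dark.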
* hit, by the source's call; ? = inconclusive; · = no result given. Hits are enriched below; roughly 18% of the tested compounds scored in any of these assays. Unless noted, calls come from the whole dose curve; as a rule, active = well fitted curve in the direction sought with a large enough effect; inconclusive = small, poorly fitted or top-dose-only effect, or another doubt; inactive = no such curve, though single readings can be large; an effect the other way counts as inactive or inconclusive. % is set by controls: 0 for no effect and ±100 for the full control effect.

SMILES	TDP1 cell noCPT	TDP1 cell CPT	IL-1B inflam inh	CtBP-E1A inh	TDP1 block	Six1-Eya2 inh
CN(C)C(CNC(=O)c1cc(S(=O)(=O)N(C)c2ccc(F)cc2)ccc1Cl)c1ccco1 (configuration not stated)	7.31µM*	9.2µM*	5.7	3.6	·	-4.1
COc1ccc(OC)c(S(=O)(=O)NCC(c2ccco2)N2CCc3ccccc3C2)c1 (configuration not stated)	?	?	5.6	2.6	·	-11.2
O=C(O)c1ccccc1NS(=O)(=O)c1ccc2ccccc2c1	-7.0%	1.3%	29.8	-1.9	-13.8%	17.4
CCOc1ccc(C(=O)Nc2ccc3c(c2)N(C(C)=O)CCC3)cc1OCC	20.6µM*	?	·	·	1.2%	·
O=C(/C=C/c1c(Cl)nc2ccccn12)N1CCN(c2ccccc2F)CC1	23.1µM*	-19.3%	-21.4	-23.4	0.0%	3.1
O=C(Cc1ccccc1)NCc1nc2ccccc2[nH]1	-11.9%	-23.6%	-6.8	0.0	·	0.1
COc1ccc(NC(=O)CN(C)C(=O)/C=C/c2cn(-c3ccccc3)nc2-c2ccc(C)cc2)cc1	20.6µM*	?	-7.9	-6.4	0.1%	-6.2
CC(C)Cn1c(CN(C)Cc2ccccc2)nc2c1c(=O)n(C)c(=O)n2C	7.31µM*	6.51µM*	28.4	1.1	3.1%	1.7
Cc1cccc(NC(=O)c2cnn(-c3ccc(F)cc3)c2C2CCNCC2)c1C	-27.2%	-28.5%	-21.7	-12.1	-1.1%	-14.9
CN(C)c1ccc2c(c1)OC(N)=C(C#N)C2c1cccc(F)c1 (configuration not stated)	0.0206µM*	0.0206µM*	-21.5	-15.4	9.4%	-13.7
N#Cc1ccccc1CSC1=NCCS1	-17.0%	0.0%	-89.1*	14.6	3.6%	3.9
COc1ccc(-n2c(=O)/c(=C\c3cccs3)s/c2=C(/C#N)C(=O)NCCN2CCOCC2)cc1	?	13µM*	-12.5	5.0	3.5%	-2.7
CCSc1nnc(NC(=O)NC(CC)(C(F)(F)F)C(F)(F)F)s1	14.6µM*	?	?	7.5	-1.0%	6.0
COc1ccc(N=Nc2cc(-c3ccccc3)ccc2O)cc1	-15.2%	-1.7%	-21.0	-69.3*	·	?
CCN(CC)S(=O)(=O)c1ccc(N2CCOCC2)c(NC(=O)C2=COCCO2)c1	?	?	-8.1	-4.7	3.7%	4.0
CCN(Cc1ccccc1)C(c1cccc(C#N)c1)c1nnnn1C(C)(C)C (configuration not stated)	23.1µM*	?	0.9	4.5	-2.1%	2.0
COc1ccc(-c2ccc(SCc3cccnc3)nn2)cc1OC	?	?	?	·	4.2%	?
COc1cc(SC#N)ccc1N=Cc1c(C)[nH]n(-c2ccc(C)cc2C)c1=O	14.6µM*	20.6µM*	-97.4*	-19.1	8.2%	-29.6
COc1ccc(-c2cc(C(F)(F)F)nc(S(=O)(=O)CCCC(=O)Nc3cccnc3Cl)n2)cc1OC	3.66µM*	2.31µM*	-107.2*	-4.6	7.7%	-2.1
O=C(CSc1ccc2nnc(-c3cccnc3)n2n1)c1ccccc1	-26.6%	2.5%	-1.9	-8.8	6.3%	-8.0
COc1cccc(CN2C(=O)c3ccccc3Sc3ccc(C(=O)NCc4ccccc4)cc32)c1	-19.0%	-20.6%	·	·	2.3%	·
C=CCn1c(SC(C)C(N)=O)nc2sc(CC)cc2c1=O (configuration not stated)	?	-1.6%	56.0	-8.3	0.0%	12.1
Cc1noc(N)c1C1(O)C(=O)N(C(C)C)c2ccccc21 (configuration not stated)	-3.4%	6.7%	-0.8	7.2	5.0%	5.4
CCOC(=O)c1ccc2c(c1)sc1nc(-c3ccc(OCC)cc3)cn12	?	?	·	·	-3.9%	·
CC(=O)Cn1ncc(Br)c(Br)c1=O	5.17µM*	5.8µM*	-95.5*	0.4	2.7%	-8.6
SMILES	TDP1 cell noCPT	TDP1 cell CPT	IL-1B inflam inh	CtBP-E1A inh	TDP1 block	Six1-Eya2 inh
CN(Cc1ccccc1)C(=O)c1nc[nH]c1C(=O)N1CCN(C(=O)OC(C)(C)C)CC1	-15.2%	-13.7%	0.0	1.0	0.6%	3.9
O=C(/C=C/NNC(=O)c1ccccc1O)c1ccccc1	16.4µM*	?	-3.1	-23.4	·	-11.4
O=C(c1cc(-c2ccccc2)nn1-c1ccccc1)N1CCN(S(=O)(=O)c2ccc(F)cc2)CC1	?	?	30.9	1.6	·	-0.2
COc1cc(NC(=O)CCS(=O)(=O)c2nc(-c3ccc4c(c3)OCO4)cc(C(F)(F)F)n2)cc(OC)c1OC	16.4µM*	?	·	·	5.9%	·
COc1cc2ccccc2cc1C(=O)Nc1ccc(O)cc1	?	-30.0%	0.5	2.1	-4.3%	0.0
CN1C[C@@H]2C(c3ccccc3)C3(c4ccccc4)CC2(C3)[C@H]1c1ccccc1 (some centres not stated)	?	25.9µM*	3.4	-13.1	-2.7%	-16.6
C[C@@]12C(=O)Nc3ccc(Cl)cc3C(=O)N1[C@H]1c3cc(Br)ccc3OC[C@@H]1[C@@H]2c1ccccc1	?	23.1µM*	-28.4	15.8	1.5%	6.1
Cn1c(NCCc2ccccc2)cc(=O)n(C)c1=O	-15.8%	0.0%	-10.6	1.9	5.2%	-3.9
CC(C)Oc1ccc(CNC(=O)C(C)n2ccc3cc(S(=O)(=O)N4CCCCCC4)ccc32)cc1 (configuration not stated)	20.6µM*	?	·	·	5.6%	·
COc1ccccc1N1CCN(C(=O)c2c(C)cc(=O)oc2C)CC1	4.0%	1.5%	0.0	1.2	2.4%	6.2
O=C(NC1CCN(Cc2ccccc2)CC1)c1cccc(S(=O)(=O)Nc2cc(C(F)(F)F)ccc2Cl)c1	?	?	-5.7	-8.5	5.3%	-0.1
C=CCN(CC=C)C(=O)Nc1ccc2nc(C)sc2c1	20.6µM*	-25.5%	15.5	9.2	1.3%	-0.3
COc1ccc2[nH]cc(CCNc3cc(-c4ccccc4C)ncn3)c2c1	16.4µM*	9.2µM*	·	·	·	·
COc1ccccc1-c1ccc2c(c1)O[C@@H](CN(C)C(=O)Nc1cccc(F)c1)[C@H](C)CN([C@H](C)CO)S2(=O)=O	?	?	-25.6	1.0	·	-1.2
COc1ccc(-c2nc3ccc(C)cn3c2Cc2cccc(F)c2)cc1OC	20.6µM*	?	-14.7	-9.3	·	-13.7
